Assay results published in PubChem BioAssay (NCATS).
Inconclusive results are not listed. Active and inactive are the calls of the source. Unless noted, the call rests on the fitted dose curve; in most records, active means well fitted curve in the direction sought with a large enough effect; inconclusive means small, poorly fitted or top-dose-only effect, or another doubt; inactive means no such curve, though single readings can be large; an effect the other way counts as inactive or inconclusive.

Columns and labels:
[1] = Cytometric Cell-Based qHTS for Inhibitors of the mTORC1 Signaling Pathway in MEF (Tsc2-/-, p53-/-) Cells (AID 2660);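 further: Tsc2 and p53 null MEFs carrying empty vector with compound for 24 h; percent of cells above a phospho-rpS6 to PI ratio cutoff in each well; series mostly up to about 38 µM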
Method in brief: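 Cells are plated, treated with compound for 24 hrs at 37 degree Celsius, then fixed, blocked and immunostained for phospho-rpS6 Ser235/236. Propidium iodide counterstain follows. Per-well % positive cells is derived from the PI-normalized phospho-S6 signal.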

[2] = High Content Imaging Cell-Based qHTS for Inhibitors of the mTORC1 Signaling Pathway in MEF (Tsc2-/-, p53-/-) Cells (AID 2666);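 further: percent of cells scored positive for phospho-rpS6 Ser235/236 immunostaining by imaging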
Method in brief: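 MEF Tsc2-/- p53-/- (empty vector), DMEM/10% FBS; cpd 24 h 37 °C; PFA fix, Alexa-488 p-rpS6 S235/236 Ab, Hoechst; imaged; rapamycin-defined inhibition; % positive cells/well.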

[3] = High Content Imaging Cell-Based qHTS for Inhibitors of the mTORC1 Signaling Pathway in MEF Cells (AID 2667);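 further: Tsc2-/- p53-/- MEFs stably re-expressing wild-type Tsc2 exposed 24 h; series mostly up to about 38 µM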
Method in brief: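 Read-out is the share of phospho-rpS6-positive cells per well, from Hoechst-normalized Alexa-488 Ser235/236 staining imaged on IN Cell. Cells: WT Tsc2-expressing Tsc2-/-, p53-/- MEFs exposed to compound for 24 hrs.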

[4] = Cytometry Cell-Based qHTS for Inhibitors of the mTORC1 Signaling Pathway in MEF cells (AID 2668);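 further: Tsc2-/- p53-/- mouse embryonic fibroblasts stably re-expressing wild-type Tsc2; percent cells positive for phospho-rpS6 Ser235/236 relative to propidium iodide stain; series mostly up to about 38 µM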
Method in brief: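 Tsc2-/-, p53-/- MEFs re-expressing WT Tsc2; cpd 24 hrs, 37 degree Celsius; PFA fix, Alexa-488 p-rpS6 (Ser235/236) Ab 2 hrs RT, PI counterstain; Acumen 488nm scan; p-S6/PI ratio → % positive cells; PI count = viability.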

[5] = Validation screen for small molecules that induce DNA re-replication in MCF 10A normal breast cells (AID 463097); further: nearly all actives have a fitted effect of over 60% in size
Method in brief: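 Image-based qHTS: normal breast cells are incubated with compound for 48 hr, stained with Hoechst, and scanned for total nuclear fluorescence. Compounds raising the fraction of nuclei with elevated DNA content count as re-replication inducers.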

[6] = molecular target: Ubiquitin carboxyl-terminal hydrolase 2 (Homo sapiens) (UniProt O75604); test: qHTS Validation Assay for Inhibitors of Ubiquitin-specific Protease USP2a Using CHOP2 as the Reporter (AID 463106)
Chain of Ubiquitin carboxyl-terminal hydrolase 2 (Homo sapiens) (O75604 whole entry, looked up): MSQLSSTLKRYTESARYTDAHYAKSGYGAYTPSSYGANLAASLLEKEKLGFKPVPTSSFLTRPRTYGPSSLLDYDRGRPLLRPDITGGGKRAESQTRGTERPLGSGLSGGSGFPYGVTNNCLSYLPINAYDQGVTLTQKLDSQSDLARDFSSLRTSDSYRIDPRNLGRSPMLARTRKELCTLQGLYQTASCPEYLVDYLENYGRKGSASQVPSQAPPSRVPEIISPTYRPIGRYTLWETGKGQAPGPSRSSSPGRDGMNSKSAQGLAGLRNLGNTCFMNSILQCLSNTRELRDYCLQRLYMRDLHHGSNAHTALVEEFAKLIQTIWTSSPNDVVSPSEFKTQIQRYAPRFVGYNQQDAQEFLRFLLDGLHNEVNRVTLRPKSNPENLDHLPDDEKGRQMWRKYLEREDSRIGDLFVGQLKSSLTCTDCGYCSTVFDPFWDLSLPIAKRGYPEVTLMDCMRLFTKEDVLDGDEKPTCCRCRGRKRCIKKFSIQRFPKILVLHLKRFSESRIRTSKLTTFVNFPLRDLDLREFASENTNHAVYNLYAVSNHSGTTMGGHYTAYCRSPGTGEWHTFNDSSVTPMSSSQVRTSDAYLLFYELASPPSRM
Method in brief: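 Fluorescence read-out at Ex 485nm/Em 531nm after 60min RT, following addition of 25nM Ub-CHOP2 plus 25nM reporter substrate to USP2 core (10nM) pretreated 30min with compound. Data normalized to NEM full inhibition; concentration-response curves fitted.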

[7] = molecular target: DNA polymerase III PolC-type (Bacillus subtilis (strain 168)) (UniProt P13267); test: qHTS Validation Assay for the Inhibitors of DNA Replication in Gram-Positive Bacteria (AID 485295);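 further: reconstituted holoenzyme with PolC plus beta clamp SSB and primase; PicoGreen fluorescence of double-stranded DNA made on primed circular M13 template; series mostly up to about 57 µM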
Chain of DNA polymerase III PolC-type (Bacillus subtilis (strain 168)) (P13267 whole entry, looked up): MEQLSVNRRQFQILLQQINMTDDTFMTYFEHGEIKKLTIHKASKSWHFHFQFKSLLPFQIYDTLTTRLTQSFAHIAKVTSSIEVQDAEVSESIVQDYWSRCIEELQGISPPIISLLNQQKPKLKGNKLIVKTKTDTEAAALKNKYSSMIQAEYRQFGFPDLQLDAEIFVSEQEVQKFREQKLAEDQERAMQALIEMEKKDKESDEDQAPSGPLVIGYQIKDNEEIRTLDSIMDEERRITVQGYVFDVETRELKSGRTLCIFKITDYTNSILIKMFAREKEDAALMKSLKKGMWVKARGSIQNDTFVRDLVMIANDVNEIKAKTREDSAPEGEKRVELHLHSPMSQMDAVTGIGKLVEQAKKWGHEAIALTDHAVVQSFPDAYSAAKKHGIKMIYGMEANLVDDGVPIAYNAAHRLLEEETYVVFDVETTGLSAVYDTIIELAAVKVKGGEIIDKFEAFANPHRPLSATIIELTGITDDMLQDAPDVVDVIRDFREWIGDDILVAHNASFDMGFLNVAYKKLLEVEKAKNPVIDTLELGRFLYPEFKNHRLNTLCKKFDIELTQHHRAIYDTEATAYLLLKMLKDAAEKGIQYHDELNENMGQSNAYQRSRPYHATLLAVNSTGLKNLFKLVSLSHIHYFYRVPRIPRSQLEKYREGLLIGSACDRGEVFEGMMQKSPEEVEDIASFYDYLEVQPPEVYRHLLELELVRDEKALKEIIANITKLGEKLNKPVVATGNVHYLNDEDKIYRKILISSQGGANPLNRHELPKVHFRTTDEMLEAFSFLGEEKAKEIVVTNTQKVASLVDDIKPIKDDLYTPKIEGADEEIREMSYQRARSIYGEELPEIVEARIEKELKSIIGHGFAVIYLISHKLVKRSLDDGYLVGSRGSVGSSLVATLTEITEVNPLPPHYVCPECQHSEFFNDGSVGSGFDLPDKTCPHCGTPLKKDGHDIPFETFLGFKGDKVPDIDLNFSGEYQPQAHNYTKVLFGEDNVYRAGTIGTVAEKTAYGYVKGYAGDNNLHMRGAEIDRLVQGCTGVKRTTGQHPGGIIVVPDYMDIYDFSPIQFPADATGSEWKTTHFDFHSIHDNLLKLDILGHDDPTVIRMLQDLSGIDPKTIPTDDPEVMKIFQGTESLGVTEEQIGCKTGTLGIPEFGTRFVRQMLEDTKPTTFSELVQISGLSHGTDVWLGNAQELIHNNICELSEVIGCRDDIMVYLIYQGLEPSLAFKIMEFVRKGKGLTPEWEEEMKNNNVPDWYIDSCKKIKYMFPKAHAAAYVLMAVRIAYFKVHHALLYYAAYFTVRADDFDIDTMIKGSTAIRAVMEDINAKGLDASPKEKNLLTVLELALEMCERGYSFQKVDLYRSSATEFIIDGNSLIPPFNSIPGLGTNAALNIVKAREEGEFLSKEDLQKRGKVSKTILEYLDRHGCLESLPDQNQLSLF
Method in brief: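 First, compound is mixed with the reconstituted replication complex and held at room temperature. Next, circular single-stranded M13Gori with nucleotides starts synthesis. Finally, PicoGreen in EDTA halts the reaction and stains double-stranded product for fluorescence reading.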

[8] = molecular target: Tumor susceptibility gene 101 protein (Homo sapiens) (UniProt Q99816); test: qHTS Validation Assay for Iinhibitors of HIV-1 Budding by Blocking the Interaction of PTAP/TSG101 (AID 485342; calls by dose curve)
Chain of Tumor susceptibility gene 101 protein (Homo sapiens) (Q99816 whole entry, looked up, the tested form may be a part): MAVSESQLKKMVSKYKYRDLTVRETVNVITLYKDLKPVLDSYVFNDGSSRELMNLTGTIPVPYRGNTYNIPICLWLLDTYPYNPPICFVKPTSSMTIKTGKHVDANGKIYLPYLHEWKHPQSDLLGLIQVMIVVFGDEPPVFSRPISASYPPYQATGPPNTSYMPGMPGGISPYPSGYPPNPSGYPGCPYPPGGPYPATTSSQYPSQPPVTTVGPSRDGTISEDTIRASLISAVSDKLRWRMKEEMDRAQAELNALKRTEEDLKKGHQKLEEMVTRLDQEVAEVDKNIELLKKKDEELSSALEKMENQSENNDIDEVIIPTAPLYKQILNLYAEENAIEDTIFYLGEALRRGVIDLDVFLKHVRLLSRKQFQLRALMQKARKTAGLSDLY
Method in brief: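 Binding of a FITC-tagged PTAP-motif peptide (50 nM) to the Tsg101 binding domain (10 uM) is monitored by fluorescence polarization. Compounds are pin-delivered before peptide addition, and incubation runs 20 min at room temperature.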

[9] = qHTS Validation Assay to Find Inhibitors of Chronic Active B-Cell Receptor Signaling (AID 485345; active means well fitted curve in the direction sought with a large enough effect in the main read-out, with a control signal flat, not every such curve was filed as active)
Method in brief: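 TMD8 ABC-DLBCL cells stably carrying doxycycline-inducible IkappaBalpha–green luciferase fusion plus unfused red luciferase; compounds 46 uM to 3 nM, 4 h at 37C with doxycycline. Corrected green/red luminescence ratio normalized to 10 uM MG-132 and basal cell wells; curves fitted.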

[10] = molecular target: Beta-2 adrenergic receptor (Homo sapiens) (UniProt P07550); test: qHTS validation assay of beta-arrestin-biased ligands of beta2-adrenergic receptor (AID 485366)
Chain of Beta-2 adrenergic receptor (Homo sapiens) (P07550 whole entry, looked up): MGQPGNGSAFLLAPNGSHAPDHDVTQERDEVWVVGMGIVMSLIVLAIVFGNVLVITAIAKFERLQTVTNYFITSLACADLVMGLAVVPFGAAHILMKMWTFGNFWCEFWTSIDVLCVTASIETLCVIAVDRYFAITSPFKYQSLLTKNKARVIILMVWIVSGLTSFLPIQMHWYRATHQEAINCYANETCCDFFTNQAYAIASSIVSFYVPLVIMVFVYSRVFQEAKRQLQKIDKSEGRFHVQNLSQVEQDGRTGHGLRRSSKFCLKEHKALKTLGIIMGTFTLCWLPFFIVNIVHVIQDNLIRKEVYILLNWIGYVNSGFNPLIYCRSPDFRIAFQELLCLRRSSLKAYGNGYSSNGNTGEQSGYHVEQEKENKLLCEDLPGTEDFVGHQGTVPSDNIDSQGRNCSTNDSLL
Method in brief: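 Compound series up to 46 microM applied to beta2-AR/beta-arrestin Tango cells, 18 hr, 37 degrees C, 5% CO2. Read-out: tTA-driven luciferase luminescence, converted to %Activity; concentration-response curves assigned curve classes.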

[11] = molecular target: ATP-dependent 6-phosphofructokinase (Trypanosoma brucei brucei) (UniProt O15648); test: qHTS Validation Assay to Find Inhibitors of T. brucei phosphofructokinase (AID 485368)
Chain of ATP-dependent 6-phosphofructokinase (Trypanosoma brucei brucei) (O15648 whole entry, looked up): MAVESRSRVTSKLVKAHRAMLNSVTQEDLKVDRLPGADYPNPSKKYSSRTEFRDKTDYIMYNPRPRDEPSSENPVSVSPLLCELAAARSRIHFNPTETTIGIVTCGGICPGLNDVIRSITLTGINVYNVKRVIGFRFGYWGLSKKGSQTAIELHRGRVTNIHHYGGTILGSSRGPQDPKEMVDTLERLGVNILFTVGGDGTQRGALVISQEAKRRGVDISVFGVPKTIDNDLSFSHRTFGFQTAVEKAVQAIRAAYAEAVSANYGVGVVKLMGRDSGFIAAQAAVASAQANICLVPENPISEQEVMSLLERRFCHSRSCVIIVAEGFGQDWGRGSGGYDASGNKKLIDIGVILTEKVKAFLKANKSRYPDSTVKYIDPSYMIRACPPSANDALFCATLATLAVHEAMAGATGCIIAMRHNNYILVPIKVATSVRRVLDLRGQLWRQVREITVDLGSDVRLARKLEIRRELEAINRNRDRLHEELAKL
Method in brief: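 qHTS format, up to 57 uM. PFK 1.25 nM; F6P 0.5 mM; ATP 0.1 mM; 5 mM MgCl2, 0.01% Tween20, 0.1% BSA; 0.1 M TEA pH 8.0; 45 min RT; ADP-Glo readout; no-enzyme control = full inhibition.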

[12] = Quantitative high throughput screen for delayed death inhibitors of the malarial parasite plastid, 96 hour incubation (AID 488745);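 further: luciferase-expressing P. falciparum in erythrocytes at 2% hematocrit and 0.1% parasitemia; series mostly up to about 29 µM; nearly all actives have a fitted effect of over 70% in size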
Method in brief: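 Readout is firefly luciferase luminescence from an integrated reporter in P. falciparum; lower signal marks inhibited growth. Cultures at 2% hematocrit and 0.1% parasitemia were treated with compound across two generations (96 h, 37 C, 5% CO2).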

[13] = Quantitative high throughput screen for delayed death inhibitors of the malarial parasite plastid, 48 hour incubation (AID 488752); further: nearly all actives have a fitted effect of over 65% in size
Method in brief: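 First, compound was pinned into RPMI 1640 medium containing 0.5% Albumax. Next, reporter-parasite-infected erythrocytes were added to 2% hematocrit and 0.1% parasitemia. After 48 h at 37 C under 5% CO2, luciferase detection reagent was added and luminescence read.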

[14] = molecular target: Thioredoxin reductase 1, cytoplasmic (Rattus norvegicus) (UniProt O89049); test: qHTS Assay for Inhibitors of Mammalian Selenoprotein Thioredoxin Reductase 1 (TrxR1) (AID 488773); conditions: Potency: inhibition;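 further: drop in NADPH fluorescence over an 8 min run after selenite addition; series mostly up to about 57 µM; nearly all actives have a fitted effect of over 40% in size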
Chain of Thioredoxin reductase 1, cytoplasmic (Rattus norvegicus) (O89049 whole entry, looked up): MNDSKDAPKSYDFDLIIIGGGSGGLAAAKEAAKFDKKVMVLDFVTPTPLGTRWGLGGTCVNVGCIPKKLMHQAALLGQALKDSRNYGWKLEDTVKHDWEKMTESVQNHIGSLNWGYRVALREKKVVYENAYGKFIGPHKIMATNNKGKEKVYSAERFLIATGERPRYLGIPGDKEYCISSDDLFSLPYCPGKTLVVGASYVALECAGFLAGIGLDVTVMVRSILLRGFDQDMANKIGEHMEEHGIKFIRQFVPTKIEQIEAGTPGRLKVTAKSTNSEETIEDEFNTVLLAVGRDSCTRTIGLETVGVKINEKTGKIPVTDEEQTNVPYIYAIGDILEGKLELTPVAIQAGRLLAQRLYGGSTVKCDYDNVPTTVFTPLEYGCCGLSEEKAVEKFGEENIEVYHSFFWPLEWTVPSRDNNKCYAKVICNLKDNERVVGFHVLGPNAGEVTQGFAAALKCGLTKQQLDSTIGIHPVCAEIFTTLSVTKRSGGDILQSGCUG
Method in brief: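 Inhibition is scored from the loss of NADPH fluorescence between first and last reads of an 8-min kinetic run. Selenite (400 uM) was the substrate, added after 15 min compound preincubation at room temperature.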

[15] = molecular target: Flap endonuclease 1 (Homo sapiens) (UniProt P39748); test: qHTS Validation Assay for the Inhibitors of Human Flap endonuclease 1 (FEN1) (AID 488816)
Method in brief: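 Enzyme reagent 10 nM; cpds pinned; 15 min RT preinc.; substrate 50 nM final; reads t=0 and 15 min; no-enzyme buffer wells as neg. control; normalized data, 4-parameter Hill fit.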

[16] = molecular target: M-phase phosphoprotein 8 (Homo sapiens) (UniProt Q99549); test: qHTS Validation Assay for Inhibitors for MPP8 Chromodomain Interactions with Methylated Histone Tails (AID 488949);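 further: 50 nM MPP8 with 50 nM peptide preformed then compounds added for 30 min; AlphaScreen signal from MPP8 chromodomain bound to biotinylated H3K9me3 peptide; top concentration of the series differs between compounds; nearly all actives have a fitted effect of over 55% in size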
Chain of M-phase phosphoprotein 8 (Homo sapiens) (Q99549 whole entry, looked up): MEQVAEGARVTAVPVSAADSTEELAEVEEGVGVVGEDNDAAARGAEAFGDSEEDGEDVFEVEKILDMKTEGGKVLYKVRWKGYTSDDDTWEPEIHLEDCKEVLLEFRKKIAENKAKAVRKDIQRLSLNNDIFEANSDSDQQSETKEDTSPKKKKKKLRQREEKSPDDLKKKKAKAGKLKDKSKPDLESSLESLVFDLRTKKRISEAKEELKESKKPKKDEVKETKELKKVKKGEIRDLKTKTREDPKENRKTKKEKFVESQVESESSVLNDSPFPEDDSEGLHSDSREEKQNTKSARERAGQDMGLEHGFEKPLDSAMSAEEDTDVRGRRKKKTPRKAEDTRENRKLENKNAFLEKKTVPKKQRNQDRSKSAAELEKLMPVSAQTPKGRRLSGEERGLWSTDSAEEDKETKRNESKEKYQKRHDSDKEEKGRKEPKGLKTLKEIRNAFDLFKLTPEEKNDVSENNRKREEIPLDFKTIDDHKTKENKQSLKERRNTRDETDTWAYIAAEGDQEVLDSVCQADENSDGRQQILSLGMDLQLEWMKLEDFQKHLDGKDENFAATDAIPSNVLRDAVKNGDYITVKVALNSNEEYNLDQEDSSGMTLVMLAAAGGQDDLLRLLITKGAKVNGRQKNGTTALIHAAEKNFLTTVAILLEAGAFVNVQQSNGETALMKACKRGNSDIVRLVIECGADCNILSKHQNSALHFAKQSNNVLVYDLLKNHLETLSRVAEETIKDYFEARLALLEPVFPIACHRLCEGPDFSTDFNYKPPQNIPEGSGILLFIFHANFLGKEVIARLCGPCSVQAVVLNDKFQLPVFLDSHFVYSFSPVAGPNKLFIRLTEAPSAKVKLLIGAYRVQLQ
Method in brief: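 50 nM MPP8 + 50 nM b-H3K9me3 peptide, PBS pH 7.4/0.01% Tween-20, 30 min RT; + cpd 30 min RT; + AlphaScreen donor/Ni-chelate acceptor beads 10 ug/mL final, 30 min dark; luminescence read.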

[17] = molecular target: Methanococcus maripaludis chaperonin (MmCpn) (UniProt Q6LX38); test: High-Throughput Screening for Modulators of Cytosolic Chaperonin Activity: MmCpn Primary Screen (AID 488978);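 further: 50 nM MmCpn enzyme hydrolysing 30 µM ATP at 37 °C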
Method in brief: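 Steps: chaperonin 50 nM final; add compound, 5 min RT; start with ATP, 30 uM final; hold 10 min at 37C; add ADP Transcreener HTRF reagent, 5 min; read ex 320, em 590 and 665 nm.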

[18] = molecular target: Chromobox protein homolog 1 (Homo sapiens) (UniProt P83916); test: qHTS Validation Assay for Inhibitors of HP1-beta Chromodomain Interactions with Methylated Histone Tails (AID 488953);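 further: loss of AlphaScreen luminescence from HP1-beta binding biotinylated H3K9me3 peptide; series mostly up to about 110 µM; nearly all actives have a fitted effect of over 50% in size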
Chain of Chromobox protein homolog 1 (Homo sapiens) (P83916 whole entry, looked up): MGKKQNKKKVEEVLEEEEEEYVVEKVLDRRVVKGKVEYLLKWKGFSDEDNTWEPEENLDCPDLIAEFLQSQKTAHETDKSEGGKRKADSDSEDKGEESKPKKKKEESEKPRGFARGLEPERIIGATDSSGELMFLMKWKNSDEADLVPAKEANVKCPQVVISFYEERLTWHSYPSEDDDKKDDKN
Method in brief: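 Disruption of preformed HP1-beta:H3K9me3 peptide complexes (both 50 nM, PBS pH 7.4 with 0.01% Tween-20) is measured by AlphaScreen after 30 min compound exposure at room temperature, using streptavidin donor and nickel chelate acceptor beads at 10 ug/mL final.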

[19] = molecular target: Thioredoxin reductase 1, cytoplasmic (Rattus norvegicus) (UniProt O89049); test: qHTS Assay for Substrates of Mammalian Selenoprotein Thioredoxin Reductase 1 (TrxR1) (AID 488772);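 further: series mostly up to about 57 µM; a drop in NADPH fluorescence below the no-compound background marks a TrxR1 substrate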
Method in brief: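 In this dual-purpose format, potential substrates are identified from the first fluorescence read after selenite addition, not from the 8-minute delta. Rat enzyme is preincubated with NADPH and then with compound at ~22 deg C.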

Measured: Potency

O=C(O)/C=C/c1cnc[nH]1
not listed: [18] | [19]
inactive: all other assays above

CC(/C=C/c1cccc(Oc2ccc(F)cc2)c1)N(O)C(N)=O (centres undefined)
not listed: [19]
inactive: all other assays above

NCCS(=O)O
not listed: [11] | [18]
inactive: all other assays above

NC(=O)CNCCC(c1ccccc1)c1ccccc1
not listed: [11] | [16]
inactive: all other assays above

COc1cc(C(O)CO)ccc1O (centres undefined)
not listed: [14]
inactive: all other assays above

O=C(O)C1CN(CCCP(=O)(O)O)CCN1 (centres undefined)
not listed: [11]
inactive: all other assays above

N=C(N)c1ccc(N)cc1
inactive: all assays above

CC(N)(C(=O)O)c1ccc(C(=O)O)cc1 (centres undefined)
inactive: all assays above

N[C@H](C(=O)O)[C@H]1C[C@@H]1C(=O)O
inactive: all assays above

Nn1nnc2ccccc21
not listed: [12] | [18]
inactive: all other assays above

NC(=O)c1ccccc1
inactive: all assays above

C#CC(N)CCC(=O)O (centres undefined)
not listed: [12]
inactive: all other assays above

N[C@H](C(=O)O)c1cc(O)cc(O)c1
inactive: all assays above

Cc1cccc(C)c1OCC(N)C(C)C (centres undefined)
not listed: [12]
inactive: all other assays above

N[C@@H](CS(=O)O)C(=O)O
not listed: [11]
inactive: all other assays above

COCc1nc2c([nH]1)c(=O)n(C)c(=O)n2CC(C)C
not listed: [12]
inactive: all other assays above
